Source: PubChem BioAssay AID1159580 (chemical genetic matrix, 2015)
In all, about 5,500 compounds went through this assay and about 2,000 (36%) were called active. Inconclusive results (about 18%) are left out. Rule as the data show it: active = normalized growth mostly below about 0.91 (no sharp cut-off); inconclusive = no clear call, values can overlap the other calls; inactive = mostly above about 0.92. The list shows a part of the results.

Experiment: chemical genetic growth profiling, strain panel (AID 1159580);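 also: tested at 20 µM; growth read once vehicle control cultures reached saturation at 30 °C; 1 = growth at the plate median or of vehicle wells; lower values mean less growth of the strain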
Details: S. cerevisiae deletion strains, growth OD

Measured: normalized growth

COC(=O)[C@H]1[C@H]2C[C@H]3c4[nH]c5ccccc5c4CCN3C[C@H]2CC[C@@H]1O
inactive: locus YAL013W, strain DEP1, hits give low values 0.998 | locus YBR021W, strain FUR4, hits give low values 1 | locus YBR229C, strain ROT2, hits give low values 1.01 | locus YCL029C, strain bik1, hits give low values 1 | locus YDL035C, strain GPR1, hits give low values 1.01 | locus YDL074C, strain BRE1, hits give low values 1.02 | locus YDL101C, strain DUN1, hits give low values 1.01 | locus YDL134C, strain PPH21, hits give low values 1.01 | locus YDL185W, strain tfp1, hits give low values 1.01 | locus YDL192W, strain arf1, hits give low values 1 | locus YDR101C, strain arx1, hits give low values 1.01 | locus YDR150W, strain NUM1, hits give low values 1.01 | locus YDR162C, strain NBP2, hits give low values 1.01 | locus YDR318W, strain mcm21, hits give low values 1 | locus YDR388W, hits give low values 1 | locus YDR502C, strain sam2, hits give low values 1.01 | locus YEL061C, strain CIN8, hits give low values 1.01 | locus YER110C, hits give low values 1 | locus YER155C, strain BEM2, hits give low values 1.01 | locus YER167W, strain BCK2, hits give low values 1.01 | locus YGL078C, strain dbp3, hits give low values 1.01 | locus YGL086W, strain mad1, hits give low values 1.01 | locus YGL248W, strain PDE1, hits give low values 1.01 | locus YGR135W, strain pre9, hits give low values 0.988 | locus YGR229C, strain SMI1, hits give low values 1.01 | locus YGR252W, strain gcn5, hits give low values 0.977 | locus YHR030C, strain SLT2, hits give low values 1.01 | locus YHR079C, strain IRE1 (second series), hits give low values 1 | locus YHR094C, strain hxt1, hits give low values 1 | locus YHR129C, strain ARP1, hits give low values 1.01 | locus YHR200W, strain rpn10, hits give low values 1.01 | locus YIL066C, strain RNR3, hits give low values 1.02 | locus YIL073C, strain SPO22, hits give low values 1 | locus YIL125W, strain kgd1, hits give low values 0.999 | locus YIR030C, strain dcg1, hits give low values 0.999 | locus YJL095W, strain BCK1, hits give low values 1.02 | locus YJL134W, strain LCB3, hits give low values 1.01 | locus YJL168C, strain set2, hits give low values 0.998 | locus YJL187C, strain SWE1 (second series), hits give low values 1.03 | locus YJR043C, strain POL32, hits give low values 1.02 | locus YKL009W, strain mrt4, hits give low values 1 | locus YKL068W, hits give low values 0.993 | locus YKL085W, strain MDH1 (second series), hits give low values 1.01 | locus YKL085W, strain MDH1, hits give low values 1.01 | locus YKL190W, strain CNB1, hits give low values 1.01 | locus YKR001C, strain vps1, hits give low values 1.02 | locus YLR039C, strain RIC1, hits give low values 1.08 | locus YLR058C, strain SHM2, hits give low values 1.02 | locus YLR102C, strain apc9, hits give low values 1 | locus YLR262C, strain YPT6, hits give low values 1.08 | locus YLR268W, strain sec22, hits give low values 1 | locus YLR330W, strain CHS5, hits give low values 1.01 | locus YLR342W, strain FKS1 (second series), hits give low values 0.984 | locus YLR371W, strain rom2, hits give low values 0.999 | locus YLR418C, strain cdc73, hits give low values 0.985 | locus YML016C, strain PPZ1, hits give low values 1.01 | locus YML032C, strain rad52, hits give low values 0.998 | locus YML124C, strain tub3, hits give low values 0.993 | locus YMR078C, strain ctf18, hits give low values 1.01 | locus YMR223W, strain ubp8, hits give low values 0.992 | locus YMR263W, strain SAP30, hits give low values 1.01 | locus YMR307W, strain GAS1, hits give low values 0.95 | locus YNL067W, strain RPL9B, hits give low values 1.02 | locus YNL233W, strain BNI4, hits give low values 1.02 | locus YNL250W, strain rad50, hits give low values 1.02 | locus YNL271C, strain bni1, hits give low values 1.01 | locus YNL298W, strain CLA4, hits give low values 0.988 | locus YNL307C, strain MCK1, hits give low values 1.01 | locus YNR052C, strain pop2, hits give low values 0.998 | locus YOL012C, strain htz1 0.805 | locus YOL147C, strain pex11, hits give low values 1.01 | locus YOR061W, strain CKA2, hits give low values 1.01 | locus YOR069W, strain VPS5, hits give low values 1.01 | locus YOR136W, strain idh2, hits give low values 0.998 | locus YOR144C, strain elg1, hits give low values 1 | locus YOR184W, strain ser1, hits give low values 1.01 | locus YOR316C, strain cot1, hits give low values 1.01 | locus YPL241C, strain CIN2, hits give low values 1.01 | locus YPR119W, strain clb2, hits give low values 1 | locus YPR141C, strain kar3, hits give low values 0.992 | locus YPR163C, strain tif3, hits give low values 1.01 | locus YPR167C, strain met16, hits give low values 1 | strain wtn01, hits give low values 1.01
